Unmarked numbers belong to inactive results.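 How the source made its calls: active means inhibition at or above 50% relative to wild type and mutant plate controls; inactive means inhibition below 50%.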
assay: loss of swimming-algae plug formation – whole organism, Chlamydomonas reinhardtii, WT vs cilia-less mutant, absorbance, 96-well, primary screen (AID 463189); conditions: Chlamydomonas reinhardtii gravitaxis, OD600 absorbance, 2 days; at 10 µM; hits give high values;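 further: 0% = wild type cc124 cells in DMSO and 100% = ciliumless bld1 mutant cells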

| SMILES | inhibition |
| --- | --- |
| CC(=O)[C@H]1CCC2C3CC=C4C[C@@H](OS(=O)(=O)O)CC[C@]4(C)C3CC[C@@]21C (stereo not given in full) | 4.69% |
| Nc1ncnc2c1ncn2C1CCCO1 (stereo not given) | -5.2% |
| OC[C@H]1O[C@@H](n2cnc3c(Nc4ccccc4)ncnc32)C(O)[C@H]1O (stereo not given in full) | -0.892% |
| CN1CCN(CC/C=C2/c3ccccc3Sc3ccc(S(=O)(=O)N(C)C)cc32)CC1 | 19.2% |
| CC(C)C[C@H]1C(=O)N2CCC[C@H]2[C@]2(O)O[C@](NC(=O)[C@@H]3C=C4c5cccc6[nH]c(Br)c(c56)C[C@H]4N(C)C3)(C(C)C)C(=O)N12 | 9.22% |
| O=C1NC(O)=NC1(c1ccccc1)c1ccccc1 | -1.32% |
| COC(=O)c1c(-c2cc(OC)c(OC)c(OC)c2)c2ccc(OCc3ccccn3)cc2c(=O)n1-c1ccc(N)cc1 | 2.92% |
| CCCCCCCC/C=C\CCCCCCCC(=O)NCCO | -7.05% |
| O=C(O)CCC(=O)N1CCCC1C(=O)O (stereo not given) | 0.347% |
| CN(C)c1ccc(/C=C2\C(=O)Nc3ccccc32)cc1 | 4.05% |
| N#C/C(=C\c1c[nH]c2ccccc12)C(=O)c1ccc(O)c(O)c1 | 4.95% |
| Cc1cc(C)c(NC(=O)C[C@H](CC(=O)O)c2cccc3ccccc23)c(C(=O)N2CCC3(CCCC3)CC2)c1 | 13.6% |
| O=c1c(-c2ccc(O)cc2)coc2cc(O)cc(O)c12 | -5.08% |
| CC(=O)SC1CC2=CC(=O)CC[C@]2(C)C2CC[C@@]3(C)C(CC[C@@]34CCC(=O)O4)C12 (stereo not given in full) | 3.21% |
| O=c1cc(-c2ccccc2)[nH]c2nc(Cl)ccc12 | 6.49% |
| N=C(N)c1ccccc1 | 7.5% |
| CC12CC3CC(C)(C1)CC(N)(C3)C2 | 3.51% |
| O=c1oc(Cl)c(Cl)c2ccccc12 | 3.88% |
| COC(=O)c1c(C)[nH]c(C)c1C(=O)c1ccccc1Cc1ccccc1 | 0.163% |
| CC(=O)/C(C)=N/O | 1.74% |

| SMILES | inhibition |
| --- | --- |
| N[C@H](C(=O)O)[C@H]1C[C@@H]1C(=O)O | 2.25% |
| Cc1ccccc1CNc1ncnc2c1ncn2C1OC(CO)C(O)C1O (stereo not given) | -2.9% |
| NC(=O)C1=CN(C2OC(COP(=O)(O)OP(=O)(O)OC[C@H]3O[C@@H](n4cnc5c(N)ncnc54)C(OP(=O)(O)O)[C@H]3O)C(O)C2O)C=CC1 (stereo not given in full) | -0.493% |
| CCN1CCC[C@H]1CNC(=O)c1cc(S(N)(=O)=O)ccc1OC | 3.94% |
| CCOC(=O)C(C)(C)Oc1ccc(Cl)cc1 | -6.65% |
| CCn1ccnc1CC1COc2ccccc2O1 (stereo not given) | 5.81% |
| O=c1[nH]c2cc([N+](=O)[O-])c([N+](=O)[O-])cc2[nH]c1=O | 5.09% |
| COc1cc(/C=C(\C#N)C(=O)c2ccc(O)c(O)c2)cc(I)c1O | 7.26% |
| NNc1nncc2ccccc12 | -2.73% |
| CC(=O)CCCCn1c(=O)c2c(ncn2C)n(C)c1=O | -0.901% |
| CN/C(=C\[N+](=O)[O-])NCCSCc1ccc(CN(C)C)o1 | 1.86% |
| CCCCCCCCCCCCCCCCCC(=O)NCC(COP(=O)([O-])OCC[N+](C)(C)C)OCC (stereo not given) | 9.71% |
| COc1ccc2c(c1)c(CC(=O)O)c(C)n2C(=O)c1ccccc1 | 2.3% |
| O=c1ccc2c(OCCCCc3ccccc3)c3ccoc3cc2o1 | 10.5% |
| CN(C)CC[C@@H](c1ccc(Cl)cc1)c1ccccn1 | 32.3% |
| CN(C(=O)CCCOc1ccc2[nH]c(=O)ccc2c1)C1CCCCC1 | 3.15% |
| CC(=O)SCC[N+](C)(C)C | -2.92% |
| C[N+](C)(C)CCO | 2.98% |
| NC1(C(=O)O)CCc2cc(C(=O)O)ccc21 (stereo not given) | 4.42% |
| COC(=O)Nc1nc2ccc(C(=O)c3cccs3)cc2[nH]1 | 11.2% |
